Experimental data from the supplement of paper PMC6555819.

Assays:
Experiment in all cases: PBM binding z-score (relative to random genomic background probes); higher = stronger binding; sequences stand for … in GC…GCGATTGACAGCGTAGAATGAAGG
[1] = test system: PPARg:RXRa DBDmut IVT, anti-RXR (DBD mutation: RXRa K156A/R161A, NR concentration 270 nM, RXRa partner concentration 90 nM)
Method in brief: (§1)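 Ligand-free nuclear receptor dimers were applied to custom Agilent 4×180K protein-binding microarrays whose double-stranded probes carried direct-repeat seeds, single-nucleotide variants, half-site ablations and random human genomic background sequences in 34-nt variable regions. Incubation lasted 1 h. Binding z-scores were computed against the random background probes from regression-normalized fluorescence.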

[2] = test system: PPARg:RXRa IVT, anti-PPARg (NR concentration 270 nM, RXRa partner concentration 90 nM)
Method in brief: as §1

[3] = test system: PPARg DBDmut:RXRa IVT, anti-PPARg (DBD mutation: PPARg1 K132A/R137A, NR concentration 270 nM, RXRa partner concentration 90 nM)
Method in brief: as §1

[4] = test system: PPARg DBDmut IVT, anti-PPARg (DBD mutation: PPARg1 K132A/R137A, NR concentration 270 nM)
Method in brief: as §1

[5] = test system: PPARg homodimer (NR concentration 180 nM)
Method in brief: as §1

[6] = test system: PXR:RXRa (NR concentration 270 nM, RXRa partner concentration 90 nM)
Method in brief: as §1

[7] = test system: PXR homodimer (NR concentration 270 nM)
Method in brief: as §1

[8] = test system: RARa:RXR (NR concentration 270 nM, RXRa partner concentration 90 nM)
Method in brief: as §1

[9] = test system: RARa homodimer (NR concentration 270 nM)
Method in brief: as §1

[10] = test system: RARb:RXRa (NR concentration 270 nM, RXRa partner concentration 90 nM)
Method in brief: as §1

[11] = test system: RARb homodimer (NR concentration 270 nM)
Method in brief: as §1

[12] = test system: RARg:RXRa (NR concentration 270 nM, RXRa partner concentration 90 nM)
Method in brief: as §1

[13] = test system: RARg homodimer (NR concentration 270 nM)
Method in brief: as §1

[14] = test system: RXRa DBDmut IVT, anti-RXR (DBD mutation: RXRa K156A/R161A, NR concentration 90 nM)
Method in brief: as §1

[15] = test system: RXRa homodimer (NR concentration 180 nM)
Method in brief: as §1

[16] = test system: THRa:RXRa (NR concentration 90 nM, RXRa partner concentration 90 nM)
Method in brief: as §1

[17] = test system: THRa homodimer (NR concentration 90 nM)
Method in brief: as §1

[18] = test system: VDR homodimer (NR concentration 270 nM)
Method in brief: as §1

Row | Sequence | PBM binding z-score [1] | PBM binding z-score [2] | PBM binding z-score [3] | PBM binding z-score [4] | PBM binding z-score [5] | PBM binding z-score [6] | PBM binding z-score [7] | PBM binding z-score [8] | PBM binding z-score [9] | PBM binding z-score [10] | PBM binding z-score [11] | PBM binding z-score [12] | PBM binding z-score [13] | PBM binding z-score [14] | PBM binding z-score [15] | PBM binding z-score [16] | PBM binding z-score [17] | PBM binding z-score [18]
1 | TGTGCTAGGTCAACGATGGTCAGCTAATCTGCTA | 2.94 | 4.09 | 0.203 | 0.0393 | 1.1 | 1.4 | -0.379 | 1.85 | -0.241 | 4.15 | 3.4 | 3.88 | 5.19 | 0.342 | 2.45 | 3 | 0.529 | -0.186
2 | ACTATCAGTTGAGACGAGGGCAACCGATAGGTTG | -0.519 | 0.218 | -0.42 | -0.235 | 0.148 | 1.44 | -0.0291 | 0.7 | -0.128 | 0.903 | 1.12 | 0.732 | 0.78 | 0.39 | 0.625 | 2.59 | 0.179 | 0.822
3 | CACCCTAGGTCAGGGCCAGTATAGGAGGAACGTT | 0.709 | 1.64 | -0.28 | -0.553 | 1.71 | 0.664 | 0.00908 | 1.49 | -0.0281 | 3.38 | 2.67 | 3.33 | 3.69 | -0.329 | 1.99 | 2.23 | 0.911 | -0.219
4 | GTACCAAAGTGAATAGGTCGTTGATGAGTAGGCG | -0.402 | -0.0847 | 0.259 | -0.53 | 0.312 | -0.00367 | -0.196 | 0.176 | 0.281 | 0.279 | 0.226 | 0.205 | 0.383 | -0.282 | 0.584 | -0.048 | -0.733 | -0.0624
5 | CTACCATGGTGAACAAGGTCGTTGATTACTATTC | 0.666 | 0.434 | 0.343 | 0.226 | 0.387 | 1.56 | 0.655 | 1.43 | 0.262 | 0.627 | 1.04 | 0.598 | 0.184 | 0.982 | 0.913 | 1.99 | 1.1 | 1.41
6 | GCTGCTAGGTCAGGTTTGTCAGCTAACGGGTACG | 3.26 | 1.92 | -0.625 | -0.587 | 0.518 | 0.229 | -0.27 | 0.51 | -0.0516 | 2.95 | 2.21 | 2.03 | 2.94 | 0.952 | 0.681 | 1.48 | 0.489 | 0.755
7 | TGAATGAGTTTATAAGATCAGGGAACGTTGCAAA | -0.937 | -0.179 | 0.631 | 0.748 | 0.106 | 0.215 | 0.318 | 0.174 | 0.105 | -0.00933 | -0.48 | 0.181 | 0.344 | 3 | 0.0895 | 0.0488 | -0.207 | 2.37
8 | TGTTAAAGTTCAAAGGTAACGTAAGTATCCACAC | 0.162 | 3.26 | 2.15 | 2.02 | 3.98 | 5.77 | 4.11 | 6.35 | 1.41 | 4.93 | 3.61 | 5.89 | 5.47 | 4.41 | 6.91 | 3.42 | 0.278 | 2.82
9 | CCGACTGGGGCAAGGTTATCATAACGCACAGCCA | 3.18 | 3.27 | -0.411 | -0.512 | 0.593 | 0.253 | -0.27 | 0.986 | -0.0927 | 1.5 | 1.27 | 1.03 | 1.08 | 0.0521 | 1.12 | 1 | 0.224 | 0.128
10 | TAGCCTAGGTCATTCGGGGGCCAGTATAGAAAGC | 2.62 | 4.33 | 2.22 | 5 | 1.93 | 3.84 | 0.257 | 3.92 | 0.944 | 3.99 | 3.39 | 6.55 | 5.25 | 2.13 | 3.58 | 4.17 | 1.48 | 2.32
11 | GCTATTAGTTGAAAGGGAAACCGAATGATTCTCG | 0.303 | 0.0307 | 0.646 | 0.468 | 0.766 | -0.0354 | 0.0349 | 0.204 | 1.17 | -0.128 | -0.448 | -0.0918 | 0.0889 | 0.797 | -0.215 | -0.127 | -0.399 | 0.461
12 | CCGACTGGGGCATAAGGTTACCATTAGCCAGCCC | 3.03 | 3.04 | -1.02 | -1.9 | 0.694 | 0.105 | -0.286 | 1.35 | -0.407 | 1.61 | 1.82 | 1.34 | 0.904 | -0.204 | 1.08 | 1.87 | 1.37 | -0.611
13 | ATCTATAGGTAAAGATAGTTCAGTGAATGCAAAT | 1.2 | 1.29 | 0.937 | 1.26 | 0.82 | 1.65 | 0.751 | 0.916 | 0.797 | 0.78 | 1.07 | 0.887 | 0.972 | 0.0561 | 0.775 | 0.89 | 0.0462 | 0.507
14 | ATCTATAGGTAAAGTTCAGTGAAAGATCGATAGA | 1.31 | 1.74 | 1.49 | 1.19 | 1.41 | 1.99 | 1.33 | 1.21 | 1.04 | 2.62 | 2.35 | 2.02 | 2.38 | 1.21 | 1.51 | 0.707 | -0.456 | 1.95
15 | TCTAGCAGGCCAGAGGGACACTCAAGAGGTACGG | 0.376 | -0.183 | -1.54 | -1.73 | -1.07 | -0.803 | -0.661 | -1.02 | -0.883 | 0.0919 | 0.146 | -0.0485 | 0.179 | -0.19 | 0.112 | -0.54 | -0.905 | -0.834
16 | GCGTCTGGGGCAAAGCAGGTTACCATAAGGTTGG | 3.3 | 2.33 | -0.833 | -1.14 | 0.154 | 0.372 | -0.589 | 0.843 | -1.37 | 1.17 | 1.13 | 0.435 | 0.815 | -0.387 | 0.339 | 3.04 | 0.0693 | -0.358
